Screening results from PubChem BioAssay.
Hits are enriched below; roughly 5% of the tested compounds scored in any of these assays.
AHR activator: activators of human aryl hydrocarbon receptor | AHR-responsive luciferase reporter cells, luminescence | activation, % at 5 µM | P35869 | AID 2796 | 320,000 compounds, 2.5% hits; in the data active = activation above about 47%;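 also: 0% = vehicle wells and 100% = reference agonist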
Target sequence (P35869 whole entry, looked up): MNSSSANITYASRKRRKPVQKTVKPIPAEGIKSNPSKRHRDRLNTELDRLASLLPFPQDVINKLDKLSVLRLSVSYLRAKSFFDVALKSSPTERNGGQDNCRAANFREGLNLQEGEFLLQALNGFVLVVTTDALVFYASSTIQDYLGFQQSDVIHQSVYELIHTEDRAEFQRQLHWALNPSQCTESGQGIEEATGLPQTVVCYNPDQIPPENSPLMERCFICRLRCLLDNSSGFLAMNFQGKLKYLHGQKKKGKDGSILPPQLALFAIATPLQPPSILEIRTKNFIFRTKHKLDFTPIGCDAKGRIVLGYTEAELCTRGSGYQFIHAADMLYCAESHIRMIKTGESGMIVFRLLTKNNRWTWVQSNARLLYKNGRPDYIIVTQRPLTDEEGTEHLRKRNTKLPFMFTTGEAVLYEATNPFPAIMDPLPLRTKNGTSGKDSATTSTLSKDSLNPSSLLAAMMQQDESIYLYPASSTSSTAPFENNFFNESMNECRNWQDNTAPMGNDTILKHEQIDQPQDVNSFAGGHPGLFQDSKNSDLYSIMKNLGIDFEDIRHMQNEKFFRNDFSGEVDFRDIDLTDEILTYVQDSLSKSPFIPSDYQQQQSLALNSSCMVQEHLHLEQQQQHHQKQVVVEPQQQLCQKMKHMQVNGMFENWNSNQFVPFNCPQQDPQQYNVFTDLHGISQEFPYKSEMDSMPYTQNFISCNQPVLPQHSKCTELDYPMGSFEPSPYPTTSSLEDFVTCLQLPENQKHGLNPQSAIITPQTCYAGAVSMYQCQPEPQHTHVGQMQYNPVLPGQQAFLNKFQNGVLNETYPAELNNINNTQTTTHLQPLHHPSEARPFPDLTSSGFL
SENP8 block-1: blocks human SENP8 cleavage of Nedd8 substrate; recombinant SENP8, Nedd8 substrate fluorescence; inhibition, % at 20 µM; 360,000 compounds, 0.64% hits; AID 602440; in the data active = inhibition mostly above about 40%, no sharp cut-off; inactive = mostly below about 27%
EBI2 block: EBI2 (human) antagonism | P32249 | EBI2 beta-arrestin recruitment, luminescence, 7a,25-OHC stimulated | inhibition, % at 5 µM | 360,000 compounds, 0.81% hits; in the data active = inhibition above about 38%;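 also: enzyme fragment complementation signal reports receptor beta-arrestin coupling in cells; 0% = agonist plus DMSO wells and 100% = wells without agonist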
SENP8 block-2: inhibitors of human SENP8 protease | 330,000 compounds, 1.2% hits | Q96LD8 | purified SENP8, Z-RLRGG-aminoluciferin cleavage, luminescence | inhibition, % at 10 µM; in the data active = inhibition above about 50%
SENP6 inh: SENP6 protease inhibition; Q9GZR1; 330,000 compounds, 1.8% hits; AID 2599; Recombinant SENP6 catalytic domain, aminoluciferin luminescence; inhibition, % at 10 µM;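 active = inhibition above about 50% at the single tested dose, limit read from the data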;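 also: plate controls were DMSO wells with enzyme for no effect and DMSO wells lacking enzyme for full effect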
SENP7 inh: SENP7 protease inhibition. recombinant SENP7, Z-RLRGG-aminoluciferin luminescence, 40 min. inhibition, % at 5 µM. 330,000 compounds, 1.5% hits. AID 434973;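 active = inhibition above about 50% at the single test dose, limit read from the data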;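 also: plate controls were DMSO with enzyme for no effect and no enzyme buffer wells for full effect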
SENP8 confirm: confirmation of human SENP8 protease inhibitors; Recombinant SENP8, Z-RLRGG-aminoluciferin luminescence, 60 min; inhibition, % at 12.5 µM; 6,200 compounds, 40% hits; shares compounds with SENP7 inh;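 active = mean inhibition across replicates above about 50%, limit read from the data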
SENP6 conf: confirmation of human SENP6 protease inhibitors; 6,200 compounds, 58% hits; shares compounds with SENP7 inh; inhibition, % at 12.5 µM; recombinant SENP6, Z-RLRGG-aminoluciferin luminescence
SENP7 confirm: confirmation of human SENP7 protease inhibitors; shares compounds with SENP7 inh; recombinant SENP7, Z-RLRGG-aminoluciferin luminescence, 40 min; inhibition, % at 12.5 µM; 6,200 compounds, 69% hits
Casp3 SENP sel: inhibits human caspase-3 in SENP selectivity test. shares compounds with SENP7 inh. purified caspase-3, Z-DEVD-aminoluciferin luminescence, 60 min. inhibition, % at 12.5 µM. 6,200 compounds, 60% hits;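 active = mean inhibition above about 50%, limit read from the data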;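 also: plate controls were enzyme with DMSO for no effect and wells without caspase-3 for full effect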
Luc interf: luminescence interference (SENP counter-screen); shares compounds with SENP7 inh; Pre-incubated SENP8/Z-RLRGG-aminoluciferin, luciferase luminescence interference; inhibition, % at 12.5 µM; 6,200 compounds, 39% hits; AID 488919;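 active = mean inhibition above about 50% when retested at one dose, limit read from the data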;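 also: plate controls were DMSO wells with completed reaction for no effect and substrate without enzyme for full effect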
* = called active by the depositor; i = inactive; / = no result shown.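 The calls were made as follows, unless noted: active = mean inhibition above about 50% in the one-dose retest (limit read from the data); inactive = the rest.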

SMILES	AHR activator	SENP8 block-1	EBI2 block	SENP8 block-2	SENP6 inh	SENP7 inh	SENP8 confirm	SENP6 conf	SENP7 confirm	Casp3 SENP sel	Luc interf
CC(C)[C@@H](CO)NC(=O)c1ccc2c3n(nc2c1)-c1ccccc1CO3	-8	-123	-43	82*	84*	50	91*	91*	98*	95*	62*
COc1cccc(NC(=O)c2ccccc2)c1	9	13	-1	36	47	51*	48	44	77*	73*	51*
CC(C)N=C1NN=C(c2ccc(F)cc2)CS1	13	4	-7	73*	65*	79*	84*	85*	99*	96*	89*
Cc1ccc(C)c(C(=O)COC(=O)CCN2C(=O)C3C4CCC(C4)C3C2=O)c1 (configuration not stated)	/	6	-2	-11	-4	18	/	/	/	/	/
Cc1ccc(CSc2nnc(SCC(=O)N/N=C/c3c(C)nn(-c4ccccc4)c3C)s2)cc1	9	16	-5	41	75*	55*	12	26	39	12	6
O=C(O)c1ccc(/C=C/c2ccc3cccc(O)c3n2)cc1	/	-110	-3	95*	95*	98*	98*	99*	102*	97*	78*
COc1ccccc1NC(=O)Nc1ccccc1Br	32	17	-8	1	-6	6	/	/	/	/	/
O=C(Nc1cc([N+](=O)[O-])ccc1O)c1cccc([N+](=O)[O-])c1	5	29	5	69*	83*	67*	85*	83*	97*	86*	70*
O=S1(=O)CC(N2CCN(c3ncccn3)CC2)CN1Cc1ccc(F)cc1 (configuration not stated)	/	12	-7	/	/	/	/	/	/	/	/
Cc1occc1-c1nnc(SCC(=O)NC2CC2)n1C(C)C	1	5	-8	-9	-2	8	/	/	/	/	/
Cc1ccc2nc(N3C(=O)C(O)=C(C(=O)c4ccco4)C3c3cccs3)sc2c1 (configuration not stated)	21	-62	6	53*	74*	46	7	10	29	38	15
CCOC(=O)c1ccc(Nc2ncnc3ccc(C)cc23)cc1	34	i	8	-1	-18	-2	/	/	/	/	/
COc1cc(CNC(C)C)c(Br)cc1OC1CCCC1	6	22	8	-11	-7	-17	/	/	/	/	/
Cn1c(=O)c2ccccc2n(Cc2ccccc2Cl)c1=O	2	-2	-2	-9	4	-9	/	/	/	/	/
Cc1ccc(Cn2ccsc2=NC(=O)COC(=O)c2ccc(O)cc2O)cc1	-3	-3	6	41	74*	23	57*	55*	79*	25	46
COc1ccc(COc2ccc3c(C)cc(=O)oc3c2)cc1	-7	-160	-1	50*	70*	40	6	56*	45	49	38
C[C@H]1CN([C@@H](C)CO)S(=O)(=O)c2ccc(-c3ccc(C#N)cc3)cc2O[C@H]1CN(C)C(=O)CN(C)C	/	6	-11	/	/	/	/	/	/	/	/
CCCOc1ccc(F)cc1-c1cc(C(=O)NCc2ccco2)[nH]n1	/	10	-6	/	/	/	/	/	/	/	/
CCCc1nn(C)c(C(=O)Nc2ccc3ccccc3c2)c1Cl	2	15	7	29	52*	37	-3	1	13	11	-1
O=C(COc1ccc2ccccc2c1)Nc1ccccc1C(=O)O	10	-6	1	34	55*	7	54*	51*	27	50	23
